Molecules are shown by their SMILES. This is part of a sample that, as a whole, favours compounds with a hit. Of some 83,000 tested, about 20% had one in any assay.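 The endpoint reported here, percent growth, reads 100 for growth as untreated, 0 for no net growth and -100 for all cells dead.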 A number with no mark means an inactive call. The source made the active and inactive calls. Rule for the calls: active = growth percent below 10; inactive = the rest.

The experiment has as its system NCI-H322M lung. In words: NCI-60 one-dose screen, 48 h (100 = growth as untreated, 0 = no growth, -100 = all killed). Particulars: 10 µM unless noted.
As for `O=c1c2cccc3c(Nc4ccccn4)ccc(c32)c2nc3ccccc3n12`, the growth was 74.5%.
Then `CN(C)c1ccc(/C=C\C2=[N+](C)c3ccccc3C2(C)C)cc1`, with 23.7%; and `Cn1cc(-c2nc(-c3c[nH]c4ccccc34)cs2)c2cccnc21`, with 58.9%.
Then `CCOC(=O)CC(=O)c1c(C)cc(C)cc1C`, with 114%; and `CC(C)c1c(C(=O)Nc2ccccc2)c(-c2ccccc2)c(-c2ccc(F)cc2)n1CC[C@@H]1CC=CC(=O)O1`, with 58.6%; and `CCN(CC)Cc1cc(Nc2c3ccc(Cl)cc3nc3c(C)cccc23)ccc1O`, with -25.6% (active).
With `O=[N+]([O-])c1cccc(C2CC(c3ccccc3)=Nc3ccccc3S2)c1` (stereo not drawn), the growth is 99.6%.
As for `C=C1C(=O)O[C@H]2[C@H]1CC/C(Cn1cc(Cn3ccc4ccccc43)nn1)=C\CC[C@@]1(C)O[C@@H]21`, the growth was 79.7%.
Then `C=C1CCC2C3(C)COC(c4ccccc4Br)OC3CCC2(C)C1C/C=C1/C(=O)OCC1OC(C)=O` (stereo not drawn), with 21.7%; and `N=S(=O)(NC(=O)c1ccc(Cl)cc1Cl)c1ccc(Br)s1` (stereo not drawn), with 118%; and `CS(=O)CCCCCN=C=S` (stereo not drawn), with 1.21% (active).
As for `CC1CN(C(C)C)C(=S)N(c2ccccc2)C1=O` (stereo not drawn), the growth is 101%.
The result for `CC/C=C\C[C@H](O)C/C=C1/C(=O)C=C[C@@H]1C/C=C\CCCC(N)=O` reads 29.7%.
`CCOC(=O)c1ccc2c(c1)nc(/C=C/c1ccc(Cl)cc1)n2-c1cc(C(C)(C)C)[nH]n1`: the growth was 48.7%.
`COC1/C=C\OC2(C)Oc3c(C)c(O)c4c(O)c(c(CN(C)CCO)c(O)c4c3C2=O)NC(=O)/C(C)=C\C=C/C(C)C(O)C(C)C(O)C(C)C(OC(C)=O)C1C` (stereo not drawn): the growth is 97.8%.
The result for `C(=N\Nc1ccccn1)/c1ccccn1` reads 15.7%; that for `O=C1C=CC(=O)N1c1ccc(Cc2ccc(N3C(=O)C=CC3=O)cc2)cc1`, 100%.
Then `COc1cc(NC(N)=NCC(C)(C)COc2ccc(C(F)(F)F)cc2)cnc1C#N`, with 53.1%.
In the case of `CCOC(=O)C(Cc1cc(I)c(O)c(I)c1)NC(=O)c1ccccc1` (stereo not drawn), the growth is 101%.
The result for `CCn1cc2c(cc1=O)-c1nc3ccccc3c3ccnc(c13)C2=O` reads 76.3%; that for `Nc1c(C(=O)Nc2ccccc2)sc2nc3c(cc12)CN(CCc1ccccc1)CC3`, 94.2%.
Then `COc1ccc2nc3cc(Cl)ccc3c(NCCNCC(O)CO)c2c1` (stereo not drawn), with 20.6%.
Then `COc1ccc(C2c3ccc4ccccc4c3Oc3ncnc(N)c32)cc1` (stereo not drawn), with 88%.
In the case of `CCCCCCCCCCCCCCCC[N+]1(CC)CCCC1`, the growth is 1.53% (active).
Then `O=C1O[C@H]([C@H](O)CO)C(O)=C1O`, with 104%.
Take `Cc1cc2c(cc1C)NC1=C(N2)OC(c2c3ccccc3cc3ccccc23)C1=O` (stereo not drawn): the growth was 45.9%.
With `O=C(CN1CCN(c2cc3c(cc2F)c(=O)c(C(=O)O)cn3C2CC2)CC1)Nc1cc(=O)[nH]c(=O)[nH]1`, the growth is 95.3%.
Then `NC(N)=Nc1ccc(S(=O)(=O)O)cc1`, with 114%; and `COc1cc(C#N)cc(OC)c1OCCN(CCOc1c(OC)cc(C#N)cc1OC)S(=O)(=O)c1ccc(C)cc1`, with 91.6%.
As to `C[C@@H]1CC[C@@H]2[C@@H]1[C@H](OC(=O)/C=C/c1ccccc1)[C@]1(C3CCCCC3)C[C@@H](OC(=O)CO)[C@@]2(C)O1`, the growth is 92.9%.
Then `O=S(=O)(Nc1ccc(Cl)cc1Cl)c1ccc(-c2cnc(C3CC3)o2)cc1`, with 36.5%; and `O=[N+]([O-])c1cccc(-c2nc3sccn3c2-c2ccnc(NCCNS(=O)(=O)c3ccc(C(F)(F)F)cc3)n2)c1`, with 61.8%; and `CC[C@@H](C)OC(=O)c1nn(C(C)=O)c2ccccc12`, with 107%.
For `CCN(CC)CC(O)CNc1c2ccc([N+](=O)[O-])cc2nc2cc(OC)c(OC)cc12` (stereo not drawn), the growth is -43.5% (active).
The result for `CN1/C(=C\C=C\C2=[N+](C)c3ccccc3C2(C)C)C(C)(C)c2ccccc21` reads 8.56% (active).
As for `COc1ccc(-c2nn(-c3ccccc3)cc2/C=C2\SC(=O)NC2=O)cc1`, the growth is 117%.
Then `O=C(O)c1ccc2c(c1Sc1ccccc1)C(=O)c1ccccc1C2=O`, with 82.2%.
The result for `CCOC(=O)C12CCCC1=CC(=O)CC2` (stereo not drawn) reads 104%.
